From PubChem
Rows were chosen to be rich in hits. Some 7.9% of all compounds tested hit in one or more screens of this group.
HT1080NT lethal = qHTS for induction of synthetic lethality in tumor cells producing 2HG: qHTS for the HT-1080-NT fibrosarcoma cell line. 360,000 compounds, 1.6% hits. HT-1080-NT fibrosarcoma viability, CellTiter-Glo ATP luminescence, 48 h. Potency, µM (titrated, usually from 46.1 µM), without a hit: at the top dose activity, negative = less viability, hits mostly cytotoxic. AID 686970, 2013;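 also: NT is the 2HG producing partner of a matched IDH1 knockdown line; 0% = DMSO-treated cells and -100% = media-only wells without cells; nearly all actives have a fitted effect of over 55% in size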
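Compounds were tested in concentration-response format on HT-1080-NT cells for 48 hours at 37 degrees C. Cell viability came from CellTiter-Glo luminescence; curves were classified by r2, response magnitude and activity.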
SW480 rereplic = A quantitative high throughput screen for small molecules that induce DNA re-replication in SW480 colon adenocarcinoma cells; SW480 DNA re-replication, Hoechst DNA content imaging, 48 h; Potency, µM (titrated, usually from 46.1 µM), inactives show top-dose re-replication activation, most hits filed as activators; 340,000 compounds, 1.8% hits; also: % of control where 0% means no effect; nearly all actives have a fitted effect of over 55% in size
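Image-based read-out: total Hoechst fluorescence of nuclei (405 nm excitation, 500-530 nm emission), with hits raising the fraction of high-intensity nuclei. SW480 colon cells incubated 48 hr with compounds at 37 C.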
KB-V1 MDR tox = qHTS assay for MDR1-selective chemotherapeutics: Primary screen using the drug-selected MDR subline cells KB-V1 | 400,000 compounds, 3.4% hits | AID 1347076, 2019 | KB-V1 MDR cells viability, CellTiter-Glo, 72 h | Potency, µM (top dose mostly 46.1 µM), hits mostly cytotoxic; also: % is scaled to controls: 0 for no effect and ±100 for the full control effect; nearly all actives have a fitted effect of over 60% in size
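Potencies derive from concentration-effect curves fitted to normalized luminescence (CellTiter-Glo) of KB-V1 cells treated for 72 h at 37 degrees C in phenol-red-free DMEM containing 10% FBS.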
KB-3-1 tox = qHTS assay for MDR1-selective chemotherapeutics: Primary screen using the parental adenocarcinoma cell KB-3-1. AID 1347075, 2019. Potency, µM (titrated, usually from 46.1 µM), most hits filed as cytotoxic. 400,000 compounds, 1.4% hits. KB-3-1 viability, CellTiter-Glo ATP luminescence, 72 h; also: % is scaled to controls: 0 for no effect and ±100 for the full control effect; nearly all actives have a fitted effect of over 60% in size
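72 h, 37 °C compound treatment of KB-3-1 parental cells; CellTiter-Glo added, 10 min, luminescence read. Data corrected against DMSO-only plates and normalized before curve fitting.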
HT1080 IDH1KD tx = qHTS for induction of synthetic lethality in tumor cells producing 2HG: qHTS for the HT-1080-IDH1KD cell line; HT-1080 IDH1 knockdown viability, ATP luminescence, 48 h; Potency, µM (series often up to 46.1 µM), inactives show at the top dose activity, negative = toxicity, hits mostly cytotoxic; 360,000 compounds, 2% hits; AID 686971, 2013;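 also: 0% = DMSO wells and -100% = cell-free medium wells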
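IDH1KD HT-1080 cells, 750/well, RPMI + 5% FBS; compound pinned after 2 h settling; 48 h, 37 °C; CellTiter-Glo luminescence; % activity normalised to DMSO and no-cell wells; curves fitted, classed by r2 and efficacy.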
MCF10A rereplic = A quantitative high throughput screen for small molecules that induce DNA re-replication in MCF 10a normal breast cells | MCF 10A DNA re-replication, Hoechst nuclear intensity, 48 h | Potency, µM (highest dose often 46.1 µM), without a hit: at the highest dose activity, positive = re-replication, hits mostly activators | 350,000 compounds, 2.9% hits; also: % of control where 0% means no effect; nearly all actives have a fitted effect of over 50% in size
* marks the source's active call; other numbers are inactive results; i = inactive; ? = inconclusive; . = no result given; [ ] = another dose, or the depositor's remark. Calls follow the shape of the dose curve; as a rule, active = well fitted curve in the direction sought with a large enough effect; inconclusive = small, poorly fitted or top-dose-only effect, or another doubt; inactive = no such curve, though single readings can be large; an effect the other way counts as inactive or inconclusive. Potency is read from the fitted curve at half-maximal effect.

SMILES	HT1080NT lethal	SW480 rereplic	KB-V1 MDR tox	KB-3-1 tox	HT1080 IDH1KD tx	MCF10A rereplic
CNc1cccc2c1C(=O)c1ccccc1C2=O	-1%	-1%	?	i	-1%	-1%
Cc1cccc(NC(c2ccc(O)cc2)c2ccc3ccc(C)nc3c2O)n1 (centres undefined)	-1%	?	?	i	-13%	?
Cc1nn(-c2ccccc2)c(C)c1C(=O)OCC(=O)N1CCN(S(=O)(=O)c2ccccc2)CC1	17%	9%	?	i	-7%	0%
CC1CCCCN1C(=O)c1ccc(COc2ccc([N+](=O)[O-])cc2)o1 (centres undefined)	7%	-34%	18µM*	i	17%	?
CCn1c(CNC(=O)C23CC4CC(CC(C4)C2)C3)nnc1SCC(=O)Nc1ccc(F)cc1	.	.	i	i	.	.
O=C1CCCC2=C1C(c1cccc(O)c1)C1=C(N2)c2ccccc2C1=O (centres undefined)	3%	-43%[1.84 µM]	i	i	-8%	-24%
CCC(=O)Nc1sc2c(c1C(=O)Nc1ccc(Br)cc1)CCCCC2	.	.	i	i	.	.
O=C(CN(C1CCCCC1)S(=O)(=O)c1ccc(F)cc1)NCC1CCCO1 (centres undefined)	3.7µM*	1.2µM*	?	4.6µM*	4.6µM*	?
CCOC(=O)c1sc(NC(=O)CSc2nnc(C)s2)c(C(=O)OCC)c1C	1%	-13%	1.6µM*	i	1%	3%
CCn1cnc2c1c(=O)n(Cc1cccc(Br)c1)c(=O)n2Cc1ccccc1	?	3%	18µM*	?	-26%	13%
COc1ccc(Nc2nnc(SCC(=O)NC(=O)Nc3ccc4c(c3)OCCO4)s2)cc1	10%	10µM*	i	i	6%	13µM*
Cc1ccc(NC(=S)N/N=C/c2ccc([N+](=O)[O-])s2)cc1	?	6.5µM*	?	?	?	10µM*
CC1CCCN(CCOc2ccc3ccccc3c2Br)C1 (centres undefined)	21µM*	-7%	?	?	18µM*	15µM*
CSc1ccc(CCNC(=O)c2ccc3c(Cl)c4c(nc3c2)CCCC4)cc1	.	.	i	i	.	.
CCCCNC(=O)C1c2ccccc2OCC(=O)N1CCCN1CCOCC1 (centres undefined)	9%	.	?	i	9%	.
O=C(NCc1ccccc1F)c1cccc(S(=O)(=O)N2CCCCC2)c1	3%	15%	4.1µM*	i	-5%	2%
Cc1ccc(NC(=S)N(CCCN2CCCC2)Cc2cccn2Cc2ccc(Cl)cc2)cc1Cl	?	?	i	i	-8%	?
COc1ccc(NC(=O)c2oc3ccccc3c2NC(=O)COc2ccc(C(C)C)cc2)c(OC)c1	.	.	?	i	.	.
CCC(c1nnnn1C(C)(C)C)N1CCN(C2CCCC2)CC1 (centres undefined)	9%	1%	i	i	13%	-16%
CC1(C(=O)NCc2ccccc2Br)CCN1Cc1ccccc1OC(F)F (centres undefined)	?	.	23µM*	i	?	.
COc1ccc(NC(=O)c2cc3ccccc3oc2=O)c(OC)c1	14%	0%	i	i	4%	7%
CN(C)/C=C/C(=O)c1cnc2n(c1=O)CCS2	8%	-5%	i	i	7%	-16%
CN1CCC2(CC1)Nc1nc(SCc3ccc(Cl)cc3)nn1C1=C2CN(C)CC1	26µM*	14%	i	?	21µM*	5%
O=C1c2ccccc2C(=O)N1CCc1csc(-c2cccc(Cl)c2)n1	0%	8%	?	i	-8%	?
Cc1cc(C)n(CCc2nc3c4ccccc4nc(N4CCN(c5ccccc5F)CC4)n3n2)n1	.	.	?	i	.	.
SMILES	HT1080NT lethal	SW480 rereplic	KB-V1 MDR tox	KB-3-1 tox	HT1080 IDH1KD tx	MCF10A rereplic
C[C@H](CO)N1C[C@H](C)[C@@H](CN(C)C)Oc2c(NS(=O)(=O)c3cn(C)cn3)cccc2C1=O	-1%	0.92µM*	i	i	3%	-9%
Cc1ccc(-c2c[n+]3c(n2-c2ccccc2)CCC3)cc1	?	?	i	1.3µM*	?	8.2µM*
CCOc1cc(C(=O)Nc2ccc3c(c2)OCO3)ccc1OC(F)F	-11%	-11%	21µM*	i	-14%	-2%
O=C(COc1ccc(Cl)cc1)NCCCNC(=O)c1cccnc1	?	-1%	i	i	?	3%
CCNC(=O)c1cnc2sc(N3CCC(C)CC3)nn2c1=O	.	.	i	i	.	.
CCC(Oc1ccccc1)C(=O)Nc1cc(-c2ccccc2F)nn1-c1ccccc1 (centres undefined)	.	.	i	i	.	.
Cc1ccc(OCCCCN2CCc3ccccc3C2)cc1	-19%	-1%	i	?	?	15µM*
CC1CCCC(NC(=O)COC(=O)/C=C/c2ccco2)C1C (centres undefined)	1%[9.24 µM]	-5%	?	i	3%	-6%
Cc1ccccc1OC(=O)CSc1nnc(-c2ccc(F)cc2)o1	.	.	i	i	.	.
CC(c1ccccc1)N1C(=O)c2cccnc2C1=O (centres undefined)	15%	-4%	i	i	8%	?
CCC(Sc1nc2c(c(=O)[nH]1)CCC2)C(=O)Nc1cccc(OC)c1 (centres undefined)	-8%	0%	16µM*	i	-28%	23%
C[C@H]1CCC[C@]2(C)C[C@H]3OC(=O)C(CN4CCCCCC4)[C@H]3C=C12 (some centres undefined)	16µM*	?	i	?	?	?
CC(=O)N(C1=C(Cl)C(=O)c2ccccc2C1=O)C1CCCCC1	4.1µM*	?	?	?	2.9µM*	?
